Source: PubChem (Broad Institute)
aSyn 5UTR act: Activators working through SNCA 5'UTR binding (MLPCN); alpha-synuclein 5'UTR reporter, activators screen; activity score, % (tested at 7.5 µM), hits read low; 300,000 tested, 7.1% active; in the data active = activity score below about -60%
Numbers without * were called inactive. Only a sample is shown.

SMILES	aSyn 5UTR act
CN(C(=O)/C=C/c1ccccc1)C1CCCCC1	-97.8*
O=C(CNC(=O)c1ccccc1)OC1CCCCC1	-97.9*
COc1cc(SC)ccc1C(=O)Nc1nc2ccccc2[nH]1	131.5
Cc1ccc(-c2cc(N)n(-c3ccc(F)cc3)n2)cc1	-146.5*
Cc1ccc2nc(NC(=O)c3ccc(NS(=O)(=O)c4cccs4)cc3)sc2c1	-129.8*
CC(=O)N1CCN(c2ccc(NC(=O)c3cccc(C)c3)cc2)CC1	-72.8*
O=C(Nc1ccc2c(c1)OCCO2)c1ccc(Cl)c(S(=O)(=O)N2CCOCC2)c1	-66.7*
CCOC(=O)c1ccc(NC(=S)N2CCC(O)CC2)cc1	-81.5*
Cc1cc(O)c(NC(=O)c2ccc(Br)o2)cc1C	-178.4*
Cc1ccc(COc2ccccc2C(=S)N2CCCC2)cc1	-76.3*
Nc1c(N=Nc2cccc(Cl)c2)c(=O)[nH]n1-c1ccccc1	-66.1*
COc1ccc(/C(N)=C/C(=O)C(C)(C)C)cc1	-97.8*
CS(=O)(=O)c1nc(S(=O)(=O)c2ccc(Cl)cc2)c(N2CCOCC2)s1	-74.9*
O=C(c1cc(COc2ccc(F)cc2Cl)on1)N1CCSCC1	-197.2*
Cc1sc2c(c1C)CN(Cc1ccncc1)CN2C(=O)c1ccco1	-92.8*
O=c1c2c(nc3cc(-c4ccccc4Cl)[nH]n13)CCS2	-148.6*
Cc1ccc(NC(=S)N/N=C/c2ccc([N+](=O)[O-])s2)cc1	-73.9*
N#Cc1ccccc1NC(=O)COc1ccc2c(c1)OCO2	-130.1*
COc1cccc(N(C(=O)c2nc3nccc(C)n3n2)c2nc3ccccc3s2)c1	-185.2*
O=C(O)Cc1sc(N/N=C\c2ccccc2)nc1-c1ccccc1	-255.9*
Cc1ccsc1/C=N/Nc1nc2ccccc2[nH]1	-213.3*
COc1cccc2cc(-c3ccnc(N)n3)oc12	-80.1*
C#CCN1C(=O)S/C(=C\c2ccc(N3CCOCC3)cc2C)C1=O	-149.7*
CC(C)c1c(C(=O)N/N=C/c2ccc(OCc3ccc(F)cc3)cc2)nnn1-c1nonc1N	-71.6*
COc1ccc(C(=O)Nc2ccccc2C(=O)N/N=C/c2ccco2)cc1	-78.8*
SMILES	aSyn 5UTR act
Cc1cnc(NC(=O)C2CCC(C(C)(C)C)CC2)s1 (stereo unspecified)	-63.5*
Cc1cccc(-n2ncc3c(NCCCn4ccnc4)ncnc32)c1	-128.9*
CCc1ccc2nc3sc(C(=O)O)cc3cc2c1	-81.0*
Clc1ccc(CSc2ccc(-c3ccccn3)nn2)cc1	-131.7*
CCOC(=O)c1cc2cc(OC)ccc2[nH]1	-147.2*
O=C(NCc1ccccc1)c1c[nH]c2cc3c(cc2c1=O)OCCO3	-183.5*
O=C1c2ccccc2CN1CCSC(=S)N1CCSCC1	-109.4*
COC(=O)c1sc2nc3c(cc2c1N)COC(C)(C)C3	-131.0*
C/C(=N\NC(=O)c1c[nH]c2ccccc12)c1ccc2c(c1)OCO2	-98.5*
Cc1ccc2nc(-c3ccc(N4C(=NC(=O)CCC(=O)O)SC5CS(=O)(=O)CC54)cc3)sc2c1 (stereo unspecified)	-91.9*
O=c1cc(N2CCN(c3ccc(F)cc3)CC2)[nH]c(=O)n1C1CCCCC1	-107.3*
Cc1cc(C)n2nc(C(=O)NCCc3ccccc3)nc2n1	-72.0*
O=C(NNc1c2ccccc2nc2ccccc12)c1ccccc1O	-92.9*
CCc1ccc(NC(=S)Nc2ccc3cn[nH]c3c2)cc1	-195.6*
Cc1nc2nc(-c3ccccc3)[nH]n2c(=O)c1C	-119.4*
CCOC(=O)c1cn2ccc(C)cc2n1	-107.3*
O=C(NNC1=NCCCCC1)Nc1cccc(Cl)c1	-135.9*
CNc1ccccc1C(=O)OCC(=O)c1ccccc1	-70.9*
Cc1nnc(NC(=O)Nc2cccc(Cl)c2)s1	-122.5*
CCC1=[N+](CC(=O)c2ccc(C)cc2)CCn2cccc21	-123.2*
CN1N=C(C(=O)N2CCc3c([nH]c4ccccc34)C2c2ccccc2Cl)CCC1=O (stereo unspecified)	-69.0*
CCOC(=O)c1csc(NC(=O)c2cc3ccccc3o2)n1	-125.2*
CCOc1cccc(-c2c(C(=O)N/N=C(\C)c3ccccn3)nnn2-c2nonc2N)c1	90.0
O=C(Oc1ccccc1N1C(=O)C2CCCCC2C1=O)c1ccccc1F (stereo unspecified)	-64.4*
Cc1ccc(C)c(Cn2nnc(C(=O)Nc3ccc4c(c3)OCCO4)c2N)c1	-106.5*
SMILES	aSyn 5UTR act
Cc1ccc(OCc2cc(C(=O)N3CC4C[C@@H]5CC3C[C@H](C4)C5)no2)cc1C	-110.8*
Cc1cc(=O)[nH]c2n[nH]c(-c3ccccc3)c12	-63.4*
Cc1cc(C)c2sc(N(CCCN(C)C)C(=O)c3ccc(S(=O)(=O)N(C)C4CCCCC4)cc3)nc2c1	53.3
CCOC(=O)N1CCN(C(=O)CSc2nnc(-c3ccc(C(C)(C)C)cc3)o2)CC1	-72.8*
N#CCC(=O)Nc1ccc(C(=O)OCC(=O)c2ccc3c(c2)OCCO3)cc1	-111.7*
CCc1ccc(/C=C/c2c([N+](=O)[O-])c(=O)n(C)c(=O)n2C)cc1	-61.7*
O=C(Nc1nccs1)c1ccc(-c2ccccc2Cl)o1	-286.5*
COc1ccc(C2C(CC(=O)O)=C(Nc3ccccc3)C(=O)N2c2ccccc2)cc1 (stereo unspecified)	-86.4*
COc1ccc(NCc2nnc(SCC(=O)Nc3cc(C(F)(F)F)ccc3Cl)o2)cc1	-62.9*
FC(F)(F)c1nc2ccccc2n2c(-c3ccc(Cl)cc3)nnc12	107.9
COc1ccc(N2CCN(c3ncccn3)CC2)cc1	-130.3*
CN(C)c1ccc(/C=N/Nc2nc3ccccc3o2)cc1	67.0
CCc1ccccc1NC(=O)c1cc2ncc(Br)cn2n1	-78.9*
O=C(COc1ccccc1[N+](=O)[O-])Nc1ccc(NC(=O)c2cc3ccccc3o2)cc1	-118.8*
